# Source: PubChem BioAssay
# TRb SRC2 PPI = TRbeta-SRC2 interaction inhibition; TRbeta-SRC2 peptide binding, fluorescence polarization; receptor liganded with 1 µM T3; hit rate 0.065% among 280,000; Potency, µM (highest dose often 106 µM), inactives show at the highest dose activity change, negative = inhibition, actives largely listed as inhibitors;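 note: potency is the fitted concentration of half-maximal effect; plate controls were bound peptide for no effect and peptide without receptor for full effect; nearly all actives have a fitted effect of over 50% in size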
# Target sequence (P10828 whole entry, looked up): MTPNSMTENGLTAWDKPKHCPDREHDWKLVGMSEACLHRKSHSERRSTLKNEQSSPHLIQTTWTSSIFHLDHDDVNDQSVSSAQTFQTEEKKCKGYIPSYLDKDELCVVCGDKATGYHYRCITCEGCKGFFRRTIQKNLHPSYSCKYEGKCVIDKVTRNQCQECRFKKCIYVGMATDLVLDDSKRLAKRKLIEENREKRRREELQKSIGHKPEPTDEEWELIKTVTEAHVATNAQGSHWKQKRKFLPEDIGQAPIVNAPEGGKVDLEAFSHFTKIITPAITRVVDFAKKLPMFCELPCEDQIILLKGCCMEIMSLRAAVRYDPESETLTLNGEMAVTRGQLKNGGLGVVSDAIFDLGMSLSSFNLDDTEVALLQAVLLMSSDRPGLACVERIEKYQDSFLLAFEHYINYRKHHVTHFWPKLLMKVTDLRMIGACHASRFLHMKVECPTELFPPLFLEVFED
#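 Each compound concentration gave % activity, normalized to unbound and bound Texas Red SRC2 controls, from polarization read after 5 hr ambient incubation with T3-loaded human TRb LBD.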
# TexasRed fluor = Texas Red fluorescence interference in TRb-SRC2 counter-screen. hit rate 0.29% among 280,000. TRb/SRC2 Texas Red total fluorescence interference. AID 1479. Potency, µM (series often up to 106 µM), for the others: at the top dose fluorescence change, negative = quenching; active = well fitted curve in either direction with a large enough effect; inconclusive = small, poorly fitted or top-dose-only effect; note: potency is the fitted concentration of half-maximal effect; % is set by controls: 0 for no effect and ±100 for the full control effect
#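 Flags fluorescent or light-absorbing compounds by total fluorescence, S + 2P, at 555 nm excitation and 632 nm emission. Mixture: 20 nM Texas Red SRC2 peptide, 0.6 uM human TRb LBD, 1 uM T3, 5% DMSO; compound exposure 5 h at ambient temperature.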
# Coupling enz = inhibits coupling enzyme system, counter-screen for aldolase hits; coupling enzyme system counterscreen, AmpLite Red fluorescence; activity change, negative = inhibition, % at 58.2 µM, hits read low; hit rate 0.67% among 290,000; in the data active = activity change below about -30%; note: % is set by controls: 0 for no effect and ±100 for the full control effect
#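 Activity here indicates interference with the coupling reaction, not aldolase inhibition. Compounds at 57.5 uM final met coupling enzymes for 10 min at RT; substrate and AmpLite Red detection followed, with a 525/598 nm fluorescence read after 20 min.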
# JMJD2E inh = inhibitors of human JMJD2E histone demethylase; Potency, µM (doses to about 57.1 µM), for inactives: at the highest dose activity change, negative = inhibition, hits mostly inhibitors; AID 2147; JMJD2E catalytic domain, FDH-coupled NADH fluorescence (FDH is formaldehyde dehydrogenase); hit rate 1.6% among 230,000; active = well fitted inhibition curve with a large enough effect, not every such curve was filed as active; inconclusive = small, poorly fitted or top-dose-only effect, or another doubt; inactive = no such curve, though single readings can be large or run the other way;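 note: potency is the fitted concentration of half-maximal effect; 0% = wells with enzyme and -100% = buffer wells without enzyme; nearly all actives have a fitted effect of over 50% in size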
# HTT ATP protect = protects HTT-Q103 PC12 cells, measured by ATP; PC12 HTT-Q103 induced, cytoprotection, ATP luminescence, 40 h; Potency, µM (highest dose often 56.4 µM), inactives show cytoprotection (ATP increase), usual class: activators; hit rate 0.14% among 230,000; AID 1471; note: potency is the fitted concentration of half-maximal effect; % of control where 0% means no effect; nearly all actives have a fitted effect of over 45% in size
#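 ATP quantification (ATPlite) reports survival of PC12 cells in which tebufenozide, 100 nM final, switches on Htt exon 1 with 103 glutamines linked to GFP; compounds are titrated.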
# HTT aggregate = reduces HttQ103-GFP aggregates in PC12 cells. PC12 HttQ103-GFP aggregates, Acumen cytometry, 40 h. Potency, µM (titrated, usually from 46.1 µM), for the others: at the highest dose activity change, negative = inhibition, actives largely listed as inhibitors. hit rate 1.1% among 220,000. AID 1688; note: potency is the fitted concentration of half-maximal effect; % is set by controls: 0 for no effect and ±100 for the full control effect; nearly all actives have a fitted effect of over 60% in size
#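 Steps: seed 1500 PC12 HTTQ103-GFP cells/well; add tebufenozide, 100 nM final; add compound titration; add ATPLite reagent; quantify GFP aggregates by laser scanning cytometry.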
# Numbers without * were called inactive; ? = inconclusive; . = no result shown; ! = not confirmed by another sample; [ ] = remark or other dose. Hits are enriched below; roughly 2% of the tested compounds scored in any of these assays. Unless noted, calls come from the whole dose curve; as a rule, active = well fitted curve in the direction sought with a large enough effect; inconclusive = small, poorly fitted or top-dose-only effect, or another doubt; inactive = no such curve, though single readings can be large; an effect the other way counts as inactive or inconclusive.
SMILES,TRb SRC2 PPI,TexasRed fluor,Coupling enz,JMJD2E inh,HTT ATP protect,HTT aggregate
CC(=O)Nc1ccc(N(C(=O)Cn2nnc3ccccc32)C(C(=O)NC2CCCC2)c2ccc(O)c(O)c2)cc1 (stereo not drawn),10.3%,-1.6%,-1.9,7.94µM*,-4.9%[10 µM],2.5%[9.22 µM]
CC(C)(C)OOC(C)(C)CCC(C)(C)OOC(C)(C)C,6.0%[201 µM],-4.2%[201 µM],.,.,.,.
CCCOCC(=Nc1ccc(Cl)cc1C(F)(F)F)n1ccnc1,-10.9%[201 µM],?,.,.,.,.
Cc1ccc(-n2c(O)c(/C=C3/C(c4ccccc4)=Nc4ccccc43)c(=O)[nH]c2=O)cc1,-0.1%,-9.2%,3.1,3.8%,-53.4%[10 µM],11.2µM*
O=C1C(Cl)=C(Cl)C(=O)C(Cl)=C1Cl,-2.7%,-10.5%,-65.1*,?,-301.1%,.
O=C(N/N=C/c1c(O)n(Cc2ccco2)c(=O)[nH]c1=O)c1ccccc1O,2.1%,-9.9%,6.1,?,30.9%[10 µM],-25.8%[9.22 µM]
Oc1cccc[c]1[Hg][Cl],.,.,.,.,-98.9%,8.91µM*
CN(C)c1ccc(NC(=O)Oc2ccccc2)cc1,44.7µM*,?,-1.8,?,-22.9%,19.6%
Oc1cc[c]([Hg][Cl])cc1,.,.,.,.,-99.0%,2.51µM*
C[N+]1(C)CCCCC1,-1.6%[201 µM],2.4%[201 µM],.,.,.,.
CCN(CC)C1=NC(=[N+](CC)CC)c2ccccc21,-11.8%,-0.6%,2.4,?,-50.4%,2.82µM*
CN(C)[C@@H]1C(=O)C(C(N)=O)=C(O)[C@@]2(O)C(=O)C3=C(O)c4c(O)ccc(Cl)c4[C@@](C)(O)C3C[C@@H]12 (stereo partly drawn),7.8%,39.8µM*[quencher],-8.2,3.6%,.,-8.7%
CCCCN1C(=O)/C(=C/c2ccc(N(C)C)cc2)C(=O)N(Cc2ccco2)C1=O,?,39.8µM*[fluorescent],-1.2,-7.9%,12.5%,26.9%
O=C(Nc1ccccc1)Nc1cnns1,4.8%[201 µM],-2.0%[201 µM],.,.,.,.
CCOP(=O)(OCC)OP(=O)(OCC)OCC,5.7%[201 µM],-1.3%[201 µM],.,.,.,.
O=C(O)C(F)(F)C(F)(F)C(F)(F)C(F)(F)C(F)(F)C(F)(F)C(F)(F)C(F)(F)F,?,126µM*![quencher],.,.,.,.
O=C(N/N=C/C1C(=O)NC(=S)N(c2ccccc2)C1=O)c1cc(Br)c(O)c(Br)c1 (stereo not drawn),4.3%,-12.5%,2.0,22.4µM*,-36.8%,18.9%
CCCCC(=O)N/N=C/c1c(O)n(Cc2ccco2)c(=O)[nH]c1=O,10.0%,-0.2%,2.9,25.1µM*,-2.6%[10 µM],-1.1%
COc1ccccc1OCC#CCN1CCCCCC1,4.8%,2.6%,4.5,0.1%,5.62µM*,?
CCc1ccc(OCC(=O)N2CCN(CCc3ccncc3)CC2)cc1,-15.8%,708µM*[quencher],.,.,.,.
COC(=O)/C=C(\C)OP(=O)(OC)OC,-2.7%[201 µM],-1.1%[201 µM],.,.,.,.
Cc1[nH]n(-c2ccccc2)c(=O)c1C(c1ccc([N+](=O)[O-])cc1)c1c(C)[nH]n(-c2ccccc2)c1=O,0.2%[53 µM],0.355µM*[quencher],-4.1,-6.6%,-12.8%[10 µM],-7.2%
CCCCCCCCCCCCN(C)C,5.6%[201 µM],1.0%[201 µM],.,.,.,.
CC(C)c1ccc(-n2c(O)c(/C=N/NC(=O)c3ccncc3)c(=O)[nH]c2=O)cc1,11.1%,-9.6%,12.4,?,18.8%[10 µM],12.9%
C[n+]1c(-c2ccccc2)c2cc(N)ccc2c2ccc(N)cc21,.,.,-38.6*,.,.,.
SMILES,TRb SRC2 PPI,TexasRed fluor,Coupling enz,JMJD2E inh,HTT ATP protect,HTT aggregate
Cc1ccc(O)cc1 (tested in a mixture with another compound),.,.,.,.,9.2%[10 µM],.
C[N+]1(C)[C@@H]2CC[C@H]1CC(OC(=O)C(CO)c1ccccc1)C2 (stereo partly drawn),3.2%,-0.4%,0.0,6.3%,.,17.6%
CN(C)C1C(=O)C(C(N)=O)=C(O)C2(O)C(=O)C3=C(O)c4c(O)cccc4C(C)(O)C3CC12 (stereo not drawn),.,.,-19.1,.,.,.
O=C(N/N=C/c1c(O)n(C2CCCCC2)c(=S)[nH]c1=O)c1ccccc1,.,.,-0.2,.,.,.
Cc1cccc(-n2c(O)c(/C=C3/C(c4ccccc4)=Nc4ccccc43)c(=O)[nH]c2=O)c1,-5.5%,-1.1%,5.7,?,-36.2%[10 µM],-11.2%[9.22 µM]
CN(C)c1ccc(N=Nc2ccccc2)cc1,-4.7%,-1.4%,.,.,-107.4%,.
CC/C(=C\C=C\[C@@H]1C=C[C@@H]2CCC[C@H]2[C@@H]1C(=O)c1ccc[nH]1)[C@@H]1O[C@@H]([C@@H](C)C(=O)O)CC[C@@H]1C,-0.8%,-0.8%,-1.3,?,-35.4%[10 µM],11.2µM*
CCC[CH2][Sn]([Cl])([CH2]CCC)[CH2]CCC,8.2%[201 µM],1.4%[201 µM],.,.,.,.
